Measurements published in PubChem BioAssay (NCATS).
Several values for one entry are separate records, joined by “and”; a condition that tells them apart may be missing. Equal values may be shown once. Records with an inconclusive call do not appear. A call without a number means that no potency is given here. Activity calls are given as the source filed them. Calls come from the whole dose curve; as a rule, active = well fitted inhibition curve with a large enough effect; inconclusive = small, poorly fitted or top-dose-only effect; inactive = no such curve, though single readings can be large or run the other way.

Target: Cytochrome P450 3A4 (Homo sapiens) (UniProt P08684)
Experiment: qHTS Assay for Inhibitors and Substrates of Cytochrome P450 3A4 (AID 884); note: nearly all actives have a fitted effect of over 50% in size
Details: recombinant CYP3A4, Luciferin-PPXE luminescence; series mostly up to 57.1 µM
Procedure, shortened: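 Luminescent readout of luciferin produced by CYP3A4 (20 nM) dealkylation of Luciferin-PPXE, 25 uM (its KM). NADPH-driven reaction ran 60 min at RT after 10 min compound preincubation; data scaled to 57 uM ketoconazole as 100% inhibition.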
Potency is the fitted concentration of half-maximal effect.

Cytochrome P450 3A4 (Homo sapiens), sequence (P08684 whole entry, looked up): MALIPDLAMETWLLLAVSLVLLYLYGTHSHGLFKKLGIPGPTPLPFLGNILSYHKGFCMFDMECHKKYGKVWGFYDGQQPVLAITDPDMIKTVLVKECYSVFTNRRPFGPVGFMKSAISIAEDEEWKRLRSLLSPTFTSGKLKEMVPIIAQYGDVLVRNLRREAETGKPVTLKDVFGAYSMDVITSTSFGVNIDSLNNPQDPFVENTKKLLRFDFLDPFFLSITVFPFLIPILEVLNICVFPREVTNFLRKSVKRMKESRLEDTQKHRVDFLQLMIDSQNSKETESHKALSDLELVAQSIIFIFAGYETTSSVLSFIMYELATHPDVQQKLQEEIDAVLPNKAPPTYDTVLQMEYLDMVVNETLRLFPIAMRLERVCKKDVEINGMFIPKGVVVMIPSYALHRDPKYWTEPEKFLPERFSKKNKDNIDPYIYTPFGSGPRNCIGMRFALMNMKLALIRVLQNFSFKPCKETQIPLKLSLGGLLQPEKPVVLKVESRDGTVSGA

Row | SMILES | Potency
1 | CN(C)/C=N/c1cc(=O)n(C)c(=O)n1CC1CC1 | inactive
2 | CCC1=C2CC[C@H]3C(=O)N(c4ccccc4)C(=O)[C@H]3[C@H]2[C@@]2(Cc3ccccc3)C(=NCCc3c[nH]c4ccccc34)OC(=O)N2C1=O | 1.26 µM (active)
3 | COC(=O)[C@@H]1C[C@@]2(O)[C@@H](O)[C@@H](O)[C@@H](O)C[C@H]2N1Cc1ccc(Cl)cc1 | inactive
4 | O=C(O)c1cc(-c2ccco2)nc2ccccc12 | inactive
5 | CN1C[C@@H]2C(c3ccccc3)C3(c4cccnc4)CC2(C3)[C@H]1c1ccccc1 (stereo not given in full) | 2.51 µM (active)
6 | N#Cc1ccc(C23CC4(C2)[C@H](CN(Cc2ccc(C(F)(F)F)cc2)[C@@H]4c2ccccc2)C3c2ccc(Cl)nc2)cc1 (stereo not given in full) | inactive
7 | COC(=O)CNC(=O)[C@@]1(Cc2ccccc2)C=C[C@@H](C)N1C(=O)c1ccccc1 | inactive
8 | CCC1=C2CC[C@H]3C(=O)N(c4ccccc4)C(=O)[C@H]3[C@H]2[C@@]2(Cc3ccccc3)C(=O)N(CC(=O)OC)C(=O)N2C1=O | 3.98 µM (active)
9 | CCC1=C(OC(=O)N(CC)CC)N2C(=O)OC(=NCC3CC3)[C@]2(Cc2ccccc2)[C@H]2C1=CC[C@H]1C(=O)N(CC)C(=O)[C@H]12 | 5.01 µM (active)
10 | CCC1=C(OC(=O)N(CC)CC)N2C(=O)OC(=NCCOC)[C@]2(C)[C@H]2C1=CC[C@H]1C(=O)N(CC)C(=O)[C@H]12 | 7.94 µM (active)
11 | C/C(CCN1CCCCc2nc(C)c(C)cc21)=N\O[C@@H](C)CN1CCCc2nc(C)c(C)cc21 | 3.16 µM (active)
12 | COC(=O)[C@@H]1C[C@@]2(O)[C@@H](O)[C@@H](O)[C@@H](O)C[C@H]2N1CC1CC1 | inactive
13 | CCC1=C2CC[C@H]3C(=O)N(C)C(=O)[C@H]3[C@H]2[C@@]2(C)C(=NCc3ccccc3)OC(=O)N2C1=O | 12.6 µM (active)
14 | COC(=O)[C@@H]1C[C@@]2(O)[C@H](O)[C@H](O)[C@H](O)C[C@H]2N1Cc1ccc(N2CCOCC2)cc1 | inactive
15 | NC(N)=NCCC[C@H](NC(=O)CC1(CC(=O)N2CCN(C3c4ccccc4NC(=O)c4ccccc43)CC2)CCCC1)C(=O)NCCn1c(=O)n(-c2ccccc2)n(-c2ccccc2)c1=O (stereo not given in full) | 12.6 µM (active)
16 | COC(=O)[C@@H]1C[C@@]2(O)[C@H](O)[C@H](O)[C@H](O)C[C@H]2N1Cc1cccc2ccccc12 | inactive
17 | Cn1c(=O)c(C(=O)COC(=O)c2cc(C3CC3)nc3ccccc23)c(N)n(Cc2ccccc2)c1=O | inactive
18 | O=Cc1ccsc1B(O)O | inactive
19 | O=C(O)c1cc(C(F)(F)F)nc2c(C(F)(F)F)cccc12 | inactive
20 | COCCN=C1OC(=O)N2C(=O)C3=C4C(C[C@H]5C(=O)N(c6ccccc6)C(=O)[C@H]5[C@H]4[C@@]12Cc1ccccc1)[C@H]1C(=O)N(c2ccccc2)C(=O)[C@H]1[C@H]3C (stereo not given in full) | 5.01 µM (active)

Row | SMILES | Potency
21 | COC(=O)[C@@H]1C[C@@]2(O)[C@H](O)[C@H](O)[C@H](O)C[C@H]2N1CC1CC1 | inactive
22 | CCCN1[C@H](C(=O)OC)C[C@@]2(O)[C@@H](O)[C@@H](O)[C@@H](O)C[C@@H]12 | inactive
23 | N#Cc1ccc(C23CC4(C2)[C@H](CN(Cc2ccc(-c5ccccc5)cc2)[C@@H]4c2ccccc2)C3c2ccc(Cl)nc2)cc1 (stereo not given in full) | inactive
24 | COC(=O)c1ccc(C23CC4(C2)[C@H](CN(Cc2ccc(-c5ccccc5)cc2)[C@@H]4c2ccccc2)C3c2ccccc2)cc1 (stereo not given in full) | inactive
25 | [C-]#[N+]/C(C#N)=C\c1cc(C(C)(C)C)c(O)c(C(C)(C)C)c1 | 3.98 µM (active)
26 | CCC1=C2CC[C@H]3C(=O)NC(=O)[C@H]3[C@H]2[C@@]2(C)C(=NCCc3c[nH]c4ccccc34)OC(=O)N2C1=O | 12.6 µM (active)
27 | O=C(O)c1ccc(B(O)O)cc1 | inactive
28 | COC(=O)c1ccc(CN2[C@H](C(=O)OC)C[C@@]3(O)[C@@H](O)[C@@H](O)[C@@H](O)C[C@@H]23)cc1 | inactive
29 | COCCNC(=O)C1(C)C=CCN1C(C)=O (stereo not given) | inactive
30 | N#Cc1ccc(C23CC4(C2)[C@H](CN(Cc2ccc(-c5ccccc5)cc2)[C@@H]4c2ccccc2)C3c2ccc(C(F)(F)F)cc2)cc1 (stereo not given in full) | inactive
31 | N=C(N)c1ccc(N2CCN(C3CCN(CC(=O)O)CC3)CC2)cc1 | inactive
32 | C/C(CCN1CCCCc2nc(C)c(C)cc21)=N\O[C@@H](C)c1cn([C@H](CO)Cc2ccccc2)nn1 | 3.98 µM (active) and 5.01 µM (active)
33 | NC(=O)NCC1CC1 | inactive
34 | CC(C)c1ccccc1S(=O)(=O)c1cc(N)c2ncccc2c1[N+](=O)[O-] | 1 µM (active)
35 | C/C(CCC(=O)OC[C@@H]1O[C@H](C#Cc2ccccc2)C=C[C@@H]1Oc1ccc(C)cc1)=N/O[C@@H](C)CN1CCCCc2nc(C)c(C)cc21 | 3.16 µM (active)
36 | COC(=O)CC1Oc2cc3oc4c(c3cc2O1)C(=O)CC(C)(C)C4 (stereo not given) | inactive
37 | CN(C)/C=N/c1cc(=O)[nH]c(=O)n1Cc1ccccc1 | inactive
38 | CCC1=C2CC[C@H]3C(=O)N(c4ccccc4)C(=O)[C@H]3[C@H]2[C@@]2(C)C(=O)N(Cc3ccccc3)C(=O)N2C1=O | inactive
39 | C#CCCCO/N=C1/C[C@@H](O)[C@@H](O)[C@@H]2[C@@H]3C(=O)N(Cc4ccccc4)C(=O)[C@H]3CC[C@H]12 | 3.98 µM (active)
40 | O=C(Nc1cc(NC(=O)c2ccccc2)c(C(=O)O)cc1C(=O)O)c1ccccc1 | inactive
